Here are results for 13 compounds from PubChem BioAssay (NCI).

Among the test systems are SR leukemia; RPMI-8226 leukemia; OVCAR-8 ovarian; OVCAR-5 ovarian; OVCAR-4 ovarian; SK-OV-3 ovarian; IGROV1 ovarian; OVCAR-3 ovarian; HS 578T breast; NCI/ADR-RES ovarian.
What all share (test): NCI-60 one-dose screen, 48 h (100 = growth as untreated, 0 = no growth, -100 = all killed)
Holding throughout (conditions): 10 µM unless noted

Several values for one entry are separate records, joined by “and”; a condition that tells them apart may be missing. Identical values can stand only once. About 83,000 compounds went through this panel and 20% of them were active in at least one assay; those are over-represented in the sample as a whole.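 Results are percent growth after 48 hours of single-concentration exposure. 100 means growth as in untreated cells, lower positive values show inhibition; negative values down to -100 show cell death.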 Activity calls are given as the source filed them. Rule for the calls: active = growth percent below 10; inactive = the rest.

On to `COC(=O)c1nc(-c2ccc(C)cc2)oc1S(=O)(=O)c1ccc(Cl)cc1`, for which the growth in the test with SR leukemia was -15.7% (active); in the test on RPMI-8226 leukemia, 81.2% (inactive); with OVCAR-8 ovarian it was 94.2% (inactive); with OVCAR-5 ovarian, 96.3% (inactive); in the test on OVCAR-4 ovarian it was 100% (inactive); in the test on SK-OV-3 ovarian it was 97.4% (inactive). Besides, the growth in the test with IGROV1 ovarian was 89.3% (inactive); in the test on OVCAR-3 ovarian, 107% (inactive); in the test with HS 578T breast, 105% (inactive); with NCI/ADR-RES ovarian it was 105% (inactive).

In the case of `O=C(NCCCN1CCCCC1)c1ccc(-c2nc3ccc4[nH]ncc4c3c3c2CCCC3)cc1`, the growth was -18.3% (active) in the test with SR leukemia; 29.9% (inactive) with RPMI-8226 leukemia; 62% (inactive) in the test on OVCAR-8 ovarian; 94.6% (inactive) with OVCAR-5 ovarian; 54.3% (inactive) in the test with OVCAR-4 ovarian; 24.9% (inactive) in the test on SK-OV-3 ovarian. Further, the growth was 29.2% (inactive) in the test with IGROV1 ovarian, 67.5% (inactive) with OVCAR-3 ovarian, 14.4% (inactive) in the test on HS 578T breast and 85.2% (inactive) in the test on NCI/ADR-RES ovarian.

As for `CCN1C(=S)N(CC)C2C1NC(=S)N2/N=C/C=C/c1ccccc1` (stereo not given), the growth in the test with SR leukemia is 20% (inactive); with RPMI-8226 leukemia, 41.4% (inactive); in the test on OVCAR-8 ovarian, 41.6% (inactive); in the test on OVCAR-5 ovarian it was 54.5% (inactive); in the test with OVCAR-4 ovarian it was 61% (inactive); in the test with SK-OV-3 ovarian, 35.5% (inactive). For the same compound, the growth with IGROV1 ovarian is 37.9% (inactive); with OVCAR-3 ovarian, 3.77% (active); with HS 578T breast, 12.1% (inactive); with NCI/ADR-RES ovarian it was 15.4% (inactive).

Consider `O=C1/C(=C/c2ccccc2[N+](=O)[O-])Cc2ccccc21`, for which the growth with SR leukemia is 3.7% (active) and 11.5% (inactive); in the test with RPMI-8226 leukemia, -5.97% (active) and 3.37% (active); in the test with OVCAR-8 ovarian, 0.344% (active) and 59.9% (inactive); in the test on OVCAR-5 ovarian it was -1.63% (active) and 12.7% (inactive); in the test on OVCAR-4 ovarian, -36.5% (active) and -39.5% (active); with SK-OV-3 ovarian it was 70.4% (inactive) and 95.2% (inactive). Also, the growth in the test on IGROV1 ovarian is -10.6% (active) and 17.3% (inactive); with OVCAR-3 ovarian, -23.8% (active) and -50.2% (active); in the test with HS 578T breast it was 32.3% (inactive) and 71.2% (inactive); with NCI/ADR-RES ovarian, -47.5% (active).

Take `CC1(Cc2ccccc2)CC2=C(C(=O)O1)C(c1ccccc1)NC(=O)N2` (stereo not given): the growth in the test with SR leukemia was 76.6% (inactive); in the test on RPMI-8226 leukemia it was 94% (inactive); in the test on OVCAR-8 ovarian, 104% (inactive); with OVCAR-5 ovarian, 81.2% (inactive); in the test on OVCAR-4 ovarian, 108% (inactive); with SK-OV-3 ovarian it was 98.8% (inactive). In addition, the growth was 118% (inactive) in the test on IGROV1 ovarian, 109% (inactive) in the test with OVCAR-3 ovarian, 109% (inactive) in the test on HS 578T breast and 106% (inactive) in the test on NCI/ADR-RES ovarian.

For `Nc1ncnc2c1C(c1ccc([N+](=O)[O-])cc1)c1sc3c(F)cccc3c1O2` (stereo not given), the growth is 94.3% (inactive) with SR leukemia; 103% (inactive) with RPMI-8226 leukemia; 102% (inactive) with OVCAR-8 ovarian; 85.9% (inactive) with OVCAR-5 ovarian; 99.8% (inactive) with OVCAR-4 ovarian; 109% (inactive) in the test with SK-OV-3 ovarian. Moreover, the growth was 85.6% (inactive) in the test on IGROV1 ovarian, 110% (inactive) in the test on OVCAR-3 ovarian, 89.2% (inactive) in the test with HS 578T breast and 101% (inactive) in the test on NCI/ADR-RES ovarian.

On to `O=C1/C(=C/c2ccccc2)CN(C(=O)C(Cl)Cl)C/C1=C\c1ccccc1`, for which the growth in the test on SR leukemia was -4.98% (active); in the test with RPMI-8226 leukemia it was -25.6% (active); in the test on OVCAR-8 ovarian it was 10.7% (inactive); in the test with OVCAR-5 ovarian it was 31.7% (inactive); with OVCAR-4 ovarian, 29.7% (inactive); in the test on SK-OV-3 ovarian it was 90.2% (inactive). For the same compound, the growth in the test on IGROV1 ovarian was -25.1% (active); in the test with OVCAR-3 ovarian it was -52.7% (active); in the test with HS 578T breast, 4.17% (active); in the test on NCI/ADR-RES ovarian, 13.5% (inactive).

As for `[2H]C([2H])([2H])Oc1cc(F)ccc1/C=C/C(=O)/C=C(/C=C/c1ccc(F)cc1OC([2H])([2H])[2H])OB(F)F`, the growth in the test on SR leukemia was 41.7% (inactive); in the test on RPMI-8226 leukemia, 3.53% (active); in the test on OVCAR-8 ovarian, 4.99% (active); in the test with OVCAR-5 ovarian, 104% (inactive); in the test with OVCAR-4 ovarian it was 17.5% (inactive); in the test on SK-OV-3 ovarian, 101% (inactive). Further, the growth in the test with IGROV1 ovarian is 12% (inactive); in the test on OVCAR-3 ovarian it was 10.5% (inactive); with HS 578T breast, 46.3% (inactive); in the test with NCI/ADR-RES ovarian, 1.89% (active).

`O=C(CCl)N(O)c1ccc(/C=C/c2ccccc2)cc1`: the growth with SR leukemia is 11% (inactive); with RPMI-8226 leukemia it was 72.7% (inactive) and 65.9% (inactive); with OVCAR-8 ovarian, 63.1% (inactive) and 89.3% (inactive); in the test on OVCAR-5 ovarian, 109% (inactive) and 119% (inactive); with OVCAR-4 ovarian, 103% (inactive) and 94.9% (inactive); with SK-OV-3 ovarian, 101% (inactive) and 105% (inactive). Moreover, the growth with IGROV1 ovarian is 70.9% (inactive) and 61.9% (inactive); in the test on OVCAR-3 ovarian it was 98.7% (inactive) and 81.9% (inactive); with HS 578T breast, 107% (inactive) and 111% (inactive); in the test with NCI/ADR-RES ovarian it was 86.3% (inactive) and 89.1% (inactive).

In the case of `C[C@@H]1CC[C@@H]2[C@@H]1[C@H](OC(=O)/C=C/c1ccccc1)[C@]1(c3ccccc3)C[C@@H](NC(=O)CO)[C@@]2(C)O1`, the growth was 90.4% (inactive) in the test with SR leukemia; 92.2% (inactive) in the test on RPMI-8226 leukemia; 93.9% (inactive) in the test with OVCAR-8 ovarian; 98.5% (inactive) in the test with OVCAR-5 ovarian; 97.2% (inactive) with OVCAR-4 ovarian; 90.4% (inactive) with SK-OV-3 ovarian. The growth was 102% (inactive) in the test with IGROV1 ovarian, 108% (inactive) with OVCAR-3 ovarian, 92% (inactive) with HS 578T breast and 93% (inactive) in the test on NCI/ADR-RES ovarian.

Take `CN1CCN(C(=O)OCc2nc3c(N4CCOCC4)nc(Cl)nc3n2C)CC1`: the growth is -28% (active) with SR leukemia; -28.2% (active) in the test on RPMI-8226 leukemia; -80.3% (active) with OVCAR-8 ovarian; -73.7% (active) with OVCAR-5 ovarian; -39.5% (active) in the test with OVCAR-4 ovarian; 69.9% (inactive) in the test on SK-OV-3 ovarian. For the same compound, the growth is -95.4% (active) in the test with IGROV1 ovarian, -80.4% (active) in the test on OVCAR-3 ovarian, -31.2% (active) with HS 578T breast and -1.09% (active) with NCI/ADR-RES ovarian.

Turning to `OB(O)c1ccsc1-c1nc2ccc3[nH]ncc3c2c2c1CCCC2`, the growth in the test on SR leukemia was 14.1% (inactive); with RPMI-8226 leukemia it was 60.3% (inactive); in the test with OVCAR-8 ovarian it was 66.2% (inactive); in the test with OVCAR-5 ovarian it was 92.1% (inactive); with OVCAR-4 ovarian it was 72.3% (inactive); with SK-OV-3 ovarian it was 15.3% (inactive). The growth is 32.6% (inactive) in the test with IGROV1 ovarian, 85.2% (inactive) with OVCAR-3 ovarian, 32.9% (inactive) with HS 578T breast and 75.6% (inactive) with NCI/ADR-RES ovarian.

Regarding `Cc1cc2nc(C(Cl)Cl)nc(-c3ccc(Cl)cc3)n2n1`, the growth in the test with SR leukemia is 9.87% (active); in the test on RPMI-8226 leukemia, -7.69% (active); in the test with OVCAR-8 ovarian, 12.8% (inactive); in the test on OVCAR-5 ovarian, -0.203% (active); in the test on OVCAR-4 ovarian it was -19.6% (active); with SK-OV-3 ovarian, -6.97% (active). Also, the growth is 5.11% (active) in the test on IGROV1 ovarian, -26.6% (active) in the test on OVCAR-3 ovarian, -32% (active) in the test with HS 578T breast and -6.58% (active) in the test on NCI/ADR-RES ovarian.
